ssDAF-12 act = S. stercoralis DAF-12 activation, primary screen; HEK293 ssDAF-12/GRIP1 lit1-tk-luc reporter, luminescence; % of 3 µM dafachronic acid response; activation, % at 6.8 µM; hit rate 1% among 370,000; AID 652126;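 active = activation above the mean over all tested compounds plus 3 SD, cut at about 0.9% in these data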;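 also: 0% = DMSO-only wells and 100% = 3 µM delta7-dafachronic acid wells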
hgDAF-12 ag = hgDAF-12 agonism, primary luciferase screen; HEK293 GAL4-hgDAF12 UAS-luciferase reporter, agonist luminescence; normalized to butyrate control; activation, % at 6.8 µM; hit rate 1.8% among 370,000; AID 687014;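 active = activation above a cutoff set at the mean of all screened compounds plus 3 SD, cut at about 10% in these data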;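 also: 0% = DMSO wells and 100% = sodium butyrate wells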
FXN GAA850 act = frataxin GAA850 promoter activation; HEK293 lucGAA850 FXN promoter luciferase reporter, 24 h; percent of 10 µM SAHA response; activation, % at 6 µM; hit rate 0.56% among 360,000; AID 540364;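 active = activation above the average of all compounds screened plus 3 SD, cutoff fixed separately per campaign, cut at about 7.5% in these data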;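 also: 0% = DMSO wells and 100% = 10 µM SAHA wells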
DAX1 inh-1 = inhibitors of DAX1 repression of SF-1 activated StAR promoter. HEK293T StAR-luciferase reporter, SF-1/DAX-1 repression relief. inhibition, % at 6.8 µM. hit rate 1.1% among 370,000. AID 652010;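 active = inhibition above the mean over all tested compounds plus 3 SD, cut at about 3.6% in these data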;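 also: 0% = DAX-1 cells with DMSO and 100% = cells lacking DAX-1 with DMSO; higher inhibition means more luminescence from relief of DAX-1 repression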
hcDAF-12 act = activators of H. contortus DAF-12 nuclear receptor. HEK293 hcDAF-12 lit1-tk-luc reporter, luminescence; 0% DMSO, 100% Δ7-dafachronic acid. activation, % at 6.8 µM. hit rate 1.4% among 370,000. AID 652067;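 active = activation above the mean of all tested compounds plus 3 SD, cut at about 5.5% in these data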;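 also: 100% = response to 3 µM Δ7-dafachronic acid high control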
DAX1 inh-2 = inhibitors of human orphan nuclear receptor DAX1 (NR0B1). hit rate 0.99% among 340,000. inhibition, % at 6.75 µM. HEK293 Gal4-DAX1 luciferase reporter, luminescence;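 active = inhibition above the mean over all tested compounds plus 3 SD, cut at about 4.2% in these data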;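 also: 0% = DAX1-transfected cells with DMSO and 100% = empty-vector control cells with DMSO; inhibition shows as a rise in luminescence from relieved DAX1 repression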
Target sequence (P51843 207-470 limits assumed): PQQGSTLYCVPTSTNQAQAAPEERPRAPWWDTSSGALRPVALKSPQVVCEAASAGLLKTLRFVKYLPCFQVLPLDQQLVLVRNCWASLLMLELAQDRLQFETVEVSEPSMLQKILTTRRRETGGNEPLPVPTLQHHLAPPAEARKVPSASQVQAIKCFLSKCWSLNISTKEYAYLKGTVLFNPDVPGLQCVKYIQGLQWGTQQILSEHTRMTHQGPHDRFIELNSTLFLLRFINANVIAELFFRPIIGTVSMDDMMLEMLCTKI
Starred values were filed as active, the others as inactive; . = not tested or not shown. Hits are enriched below; roughly 4.5% of the tested compounds scored in any of these assays.

SMILES	ssDAF-12 act	hgDAF-12 ag	FXN GAA850 act	DAX1 inh-1	hcDAF-12 act	DAX1 inh-2
COCCNC(=O)Cn1nc(-c2ccc(Cl)cc2)c2ccccc2c1=O	11*	-2	2	2	2	2
COc1ccc(C(CCOC(=O)Oc2ccccc2)c2cc(OC)cc(OC)c2)cc1 (stereo unspecified)	-2	0	.	-1	-3	.
Cc1cc(OCc2cc(C(=O)N(C)Cc3ccccn3)no2)cc(C)c1Cl	0	11*	3	1	1	1
O=C(Nc1ccc(F)cc1)c1ccc2ncsc2c1	0	12*	6	1	4	1
O=C1CC(/C=C/c2ccccc2)=Nc2ccccc2N1	-1	3	0	1	-1	1
O=S1(=O)c2ccc(Br)cc2OC[C@H](Cc2ccccc2)N1Cc1cn(Cc2ccc(F)cc2)nn1	-1	5	.	1	3	.
COc1ccc(/C=C/CN2CCN(Cc3cccc(OC)c3)C(CCO)C2)cc1 (stereo unspecified)	-2	1	1	-1	1	4.2*
CN(Cc1ccccc1)C(=O)OCc1cn(Cc2cc(F)cc(F)c2)nn1	-1	-1	.	-2	2	.
CC(=O)N1c2ccc(S(=O)(=O)N3CCC(C(=O)Nc4cccc(C(F)(F)F)c4)CC3)cc2CC1C (stereo unspecified)	-2	-6	0	-1	-6	-1
COc1ccc(C(=O)Nn2c(SCC(=O)NCc3ccccc3)nc3ccccc3c2=O)cc1	-2	-4	-7	1	0	-3
C/C(=N\NC(=O)c1ccn(C)n1)c1ccc(NC(=O)C2CCC2)cc1	0	10	3	2	2	1
Cc1cc(/C=N/NC(=O)c2cccc(F)c2)c(C)n1-c1ccccc1	0	11*	2	2	2	4.5*
O=[N+]([O-])c1cnn(-c2nc(-c3cccs3)cc(C(F)(F)F)n2)c1	-1	1	2	0	-1	4.7*
COC(=O)C1CN(Cc2cn(Cc3ccccc3)nn2)CCS(=O)(=O)N1Cc1ccc(F)cc1 (stereo unspecified)	-1	-1	.	-2	-3	.
O=C(CSc1nc2ccccc2n1Cc1ccccc1Cl)N/N=C\c1cccc(Oc2ccccc2)c1	-2	2	.	-1	1	.
CCC(=O)N(C)CCc1cc2c(c(OC)c1/C=N/NC(=O)c1ccncc1)OCO2	-1	2	0	0	0	4.2*
O=C(c1ccccc1)c1ccc(N2CCCC2)cc1	0	12*	6	2	2	1
COC(=O)c1cccc(NC(=O)Nc2ccccc2OC)c1	-1	5	1	0	-1	6.5*
Cc1cccn2c(=O)c(C(=O)NC3CCCCC3C)c(O)nc12 (stereo unspecified)	-1	3	6	4.0*	-1	2
Cc1c(O)ccc(C(=O)COc2ccc(F)cc2)c1O	-1	12*	2	1	1	3
O=C(COc1ccccc1)NCC(=O)N/N=C/c1ccc(O)cc1O	0	-1	0	-1	2	7.1*
NS(=O)(=O)c1ccc(CCNC(=O)CSc2nc3ccsc3c(=O)n2CC2CCC(C(=O)O)CC2)cc1 (stereo unspecified)	-1	0	-1	0	1	0
COc1ccc(C)cc1NC(=O)CNC(C)C(=O)Nc1cc(Cl)ccc1Cl (stereo unspecified)	-1	-1	0	0	-3	0
O=C(NC1CCCCCCC1)c1ccc2c(c1)OCO2	1.1*	10	3	3	5	1
CCc1nc2c(OCc3ccc(Cl)cc3)cccn2c1N(C)C(=O)c1ccc(C)cc1	-1	-2	0	-1	0	.
Cc1ccc(NC(=O)c2ccc(OCC3CCCO3)cc2)cc1 (stereo unspecified)	0	12*	4	3	4	3
Cc1ccc(NC(=O)c2cc(=O)c3ccccc3o2)cc1S(=O)(=O)N1CCCCC1	-2	-2	-3	-1	-1	-1
CCCCN(C)c1c(C)nc2ccc(C(=O)NCCOc3ccc(OC)cc3)cn12	.	.	1	.	.	.
Cc1nn(-c2ccccc2)c2sc(C(=O)N3CCC4(CC3)OCCO4)cc12	-1	2	.	0	-3	.
Cc1ccc2nc(NC(=O)C3CCCN(S(=O)(=O)c4cnc[nH]4)C3)sc2c1 (stereo unspecified)	-1	8	2	3	3	6.3*

Compound activity (PubChem)
